In all, about 150,000 compounds went through this assay and about 190 (0.13%) were called active. About 2% were inconclusive and are not listed. The call rests on the fitted dose curve; in most records, active means well fitted inhibition curve with a large enough effect; inconclusive means small, poorly fitted or top-dose-only effect; inactive means flat fitted curve, though single readings scatter. Shown is part of a subset that was picked to be rich in actives. A call without a number means that no potency is given here.
Potency means the concentration at half of the fitted maximal effect.

Polyunsaturated fatty acid lipoxygenase ALOX12 (Homo sapiens), sequence (P18054 whole entry, looked up): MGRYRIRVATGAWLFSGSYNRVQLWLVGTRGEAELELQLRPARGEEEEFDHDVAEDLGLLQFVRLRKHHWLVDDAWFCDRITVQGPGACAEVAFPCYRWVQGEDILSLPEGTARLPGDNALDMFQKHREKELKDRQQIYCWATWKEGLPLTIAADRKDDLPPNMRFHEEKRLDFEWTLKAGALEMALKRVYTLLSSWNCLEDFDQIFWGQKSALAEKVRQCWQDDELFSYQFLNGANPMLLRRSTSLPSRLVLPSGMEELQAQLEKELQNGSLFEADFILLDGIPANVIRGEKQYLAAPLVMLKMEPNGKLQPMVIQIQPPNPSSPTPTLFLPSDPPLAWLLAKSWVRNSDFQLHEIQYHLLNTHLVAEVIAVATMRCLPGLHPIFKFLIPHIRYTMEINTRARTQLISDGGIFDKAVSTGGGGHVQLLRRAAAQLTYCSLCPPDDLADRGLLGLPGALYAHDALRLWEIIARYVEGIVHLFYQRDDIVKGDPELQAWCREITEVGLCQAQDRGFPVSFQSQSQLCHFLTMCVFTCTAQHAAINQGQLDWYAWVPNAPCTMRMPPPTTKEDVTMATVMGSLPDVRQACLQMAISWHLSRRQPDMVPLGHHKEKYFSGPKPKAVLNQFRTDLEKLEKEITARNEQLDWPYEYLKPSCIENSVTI

This test deals with Polyunsaturated fatty acid lipoxygenase ALOX12 (Homo sapiens) (UniProt P18054). The test can be described thus: qHTS Assay for Inhibitors of 12-hLO (12-human lipoxygenase). Further: nearly all actives have a fitted effect of over 55% in size. The conditions noted are these: purified 12-hLO, xylenol orange hydroperoxide absorbance; series mostly up to 57.1 µM. From the text:
Assay Provider: Holman, T.R., University of California, Santa Cruz Screening Center PI: Austin, C.P. Screening Center: NIH Chemical Genomics Center [NCGC] Human lipoxygenase 12hLO is a member of the closely related lipoxygenase family of enzymes which catalyze the site-specific oxidation of arachidonic acid to various hormone precursor molecules and as such is a candidate for drug development in a variety of disease areas, such as cancer and inflammation. Inhibition of 12hLO activity was screened by utilizing arachidonic acid as a substrate. The extent of hydroperoxide product formation was measured by a secondary chromogenic reaction in which xylenol orange (XO, Sigma-Aldrich, cat. number 39,818-7) reacts with the ferric ions produced from the reaction between the hydroperoxide and ferrous ions. The Fe(III)-XO complex is characterized with red-shifted absorbance at 560 nm. A purified preparation of human 12hLO was supplied by Professor Ted Holman, University of California, Santa Cruz.
Assay Protocol: Buffer: 25 mM Hepes pH 7.0, 0.01% Triton X-100. Reagents/Controls: Buffer in columns 3 and 4 as negative control (no enzyme). Substrate solution: 40 uM arachidonic acid (Sigma-Aldrich, St. Louis, MO) final concentration dispensed throughout the plate. Enzyme: 150 nM 12hLO final concentration in columns 1, 2, 5-48. Column 1 is neutral (100% activity). Column 2 contained pin-transferred titration of NDGA (nordihidroguaiaretic acid, Sigma-Aldrich, N 5023, top concentration 20 mM in DMSO, then 1:3 dilution in duplicate). (Dilution factor: 23 nL into 4 uL.) Chromogenic detection reagent (divalent iron/xylenol orange, Fe-XO): 200 uM xylenol orange plus 300 uM ferrous ammonium sulfate prepared freshly in 50 mM sulfuric acid. Assay Steps: Three uL of enzyme were dispensed to 1536-well Greiner black clear bottom plates. Compounds and controls (23 nL) were transferred via Kalypsys PinTool. The plates were incubated for 15 min at room temperature, and then 1 uL of substrate solution was added to start the reaction. After room temperature incubation for 30 minutes, 4 uL of Fe-XO solution was added to each well and the plates were incubated for 30 min. The absorbance at 405 and 573 nm were measured using ViewLux (Perkin-Elmer) High-throughput CCD imager and absorbance protocol settings. The 573-to-405 absorbance ratio was used to compute reaction progress.
For orientation: In qHTS, concentration-response curves come from the screen itself.
Take `CC(=O)c1c(N2CCN(c3ccc(F)cc3)CC2)nc(=S)n(-c2ccccc2)c1C`: the activity change, negative = inhibition entry is “inactive”. On the same count and under the same terms, then `COc1ccc(-c2c(C)cc3oc(=O)cc(-c4ccccc4)c3c2C)cc1C=O`, with -1.15% [at 0.00818 µM] (inactive); and `COCCCNC(=S)NC(=O)c1ccccc1`, with “inactive”; and `C=C1C2C[C@H](O)C(C)(C)[C@@]2(O)[C@H](O)C[C@]23C[C@@](C)(O)[C@H](CC[C@H]12)[C@H]3O` (stereo not given in full), with “inactive”. The same measure, in the same setting: then `C[C@H]1Cc2c(COc3ccccc3)nc3c(c2CO1)CN(C(=O)NCc1ccco1)CC3`, with 1.43% [at 11.4 µM] (inactive); and `COC(=O)c1c(NC(=O)CN2C(=O)NC(CCc3ccccc3)C2=O)sc2c1CCCCC2` (stereo not given), with “inactive”; and `O=C1OCCN1C(=O)[C@H]1[C@H](c2ccccc2)C(c2ccc(F)cc2)=NN1c1ccccc1`, with -8.19% [at 0.00818 µM] (inactive).

Take `O=C(CNCc1ccc(F)cc1)Nc1ccccc1-c1ccccc1`: the activity change, negative = inhibition entry was “inactive”. The same measure, in the same setting: then `CC/C=C\C/C=C\C/C=C\C/C=C\C/C=C\C/C=C\CCC(=O)NC(C)C(=O)O` (stereo not given), with “inactive”.

`O=C(CN1C(=O)c2cccc3cccc(c23)C1=O)N1CCCCC1`: the activity change, negative = inhibition result is “inactive”. `O=C(O)c1ccc(N=NN2CCOCC2)cc1`: the activity change, negative = inhibition result is “inactive”. Consider `O=C(Cn1cnc2ccccc21)N/N=C/c1ccco1`, for which the activity change, negative = inhibition entry was “inactive”. Same read-out and setting: with `CCOC(=O)N1CCN(C(=O)C2CCN(Cc3ccc(OC)cc3OC)CC2)CC1` the entry was “inactive”; with `Cc1ccc(C)c(NC(=S)NNC(=O)c2csc(C)c2)c1`, “inactive”; with `COC(=O)C1=C(C(=O)OC)[C@@H]2N(Cc3ccccc3)c3ccccc3[C@@]23C[C@@H](C(=O)OC)N(S(=O)(=O)c2ccc(C(F)(F)F)cc2)C3=N1`, -1.93% [at 11.4 µM] (inactive). Still for that read-out and setting: with `Cc1ccccc1C(CC(=O)c1cccs1)C(C#N)C#N` (stereo not given) the entry was “inactive”. On to `COc1ccc(-c2nc3c(c4c2C[C@H](c2ccccc2)OC4)CN(C(=O)c2ccco2)CC3)c(C)c1`, for which the activity change, negative = inhibition is 3.56% [at 11.4 µM] (inactive). Still for that read-out and setting: with `COC(=O)CCCC1=CC2=CC(=O)C(C)(OC(=O)c3cccs3)C(=O)C2=CN1c1ccc(CO)cc1` (stereo not given) the figure was -2.32% [at 11.4 µM] (inactive). For `CCN(/N=C/c1ccccc1)c1cc(=O)n(C)c(=O)[nH]1`, the activity change, negative = inhibition result is “inactive”.

As for `Cc1ccc(S(=O)(=O)Nc2nc(C)cc(N/N=C/c3ccc(O)cc3)n2)cc1`, the activity change, negative = inhibition result was “inactive”. `COc1ccc(-c2nnc(SC(=O)N3c4ccccc4Sc4ccccc43)o2)cc1`: the Potency is 14.1 µM (active). For `COC(=O)CN1C(=S)N(c2ccccc2)C(=O)C1CC(=O)Nc1ccc(Cl)cc1` (stereo not given), the activity change, negative = inhibition entry is “inactive”. Same read-out and setting: then `CC[C@@]12C=C(/C=C/c3ccccc3)[C@](CC)(C1)[C@H](c1ccccc1)CC2=O`, with “inactive”. Same read-out and setting: then `COCC(C)n1c(C)cc(C(=O)CSc2cc(C)c3ccccc3n2)c1C` (stereo not given), with “inactive”; and `O=C(NCc1cccs1)c1ccc(Br)o1`, with “inactive”. On the same count and under the same terms, with `O=C(COC(=O)[C@H](Cc1ccccc1)NC(=O)c1cccs1)Nc1cc(F)ccc1F` the entry was “inactive”; with `Cc1cc2oc(=O)cc(-c3ccccc3)c2c(C)c1-c1ccc(OC(F)(F)F)cc1`, -2.23% [at 0.00818 µM] (inactive). As for `CC(Nc1oc(-c2ccccc2)nc1-c1ccccc1)c1ccccc1` (stereo not given), the activity change, negative = inhibition entry is “inactive”. On the same count and under the same terms, with `C=CCN1c2ccccc2[C@]23C[C@@H](C(=O)OC)N(S(=O)(=O)c4ccc([N+](=O)[O-])cc4)C2=NC(C(=O)OC)=C(C(=O)OC)[C@H]13` the figure was -1.48% [at 11.4 µM] (inactive); with `COc1cccc(CC(=O)N2CCc3nc(COc4ccccc4)c4c(c3C2)CO[C@@H](C)C4)c1`, -2.68% [at 11.4 µM] (inactive); with `COc1cccc(-c2cc(=O)c3cc(NC(=O)c4ccc(C)cc4)ccc3[nH]2)c1`, 0.685% [at 0.00818 µM] (inactive). On to `CCCCOc1ccc(C(=O)N/C(=C/C=C/c2ccccc2)C(=O)N2CCOCC2)cc1`, for which the activity change, negative = inhibition result was “inactive”. Same read-out and setting: then `COC(=O)N1C(/C=C/C=C/c2ccc(OC)cc2)=Cc2ccccc2C1CC(C)=O` (stereo not given), with 1.56% [at 11.4 µM] (inactive); and `Cc1nn(-c2ccccc2)c(C)c1/C=N/NC(=O)CSc1nc2ccccc2c(=O)n1-c1ccccc1`, with “inactive”. Same read-out and setting: with `CCOc1ccc(-c2n[nH]c(=S)n2/N=C/c2cc3c(cc2[N+](=O)[O-])OCO3)cc1` the entry was “inactive”. For `CCOC(=O)c1cnc2ccc(F)cc2c1Nc1ccc2c(c1)OCCO2`, the activity change, negative = inhibition result was “inactive”. As for `CCCCC(CC(C)O)c1n[nH]c(=S)n1-c1ccccc1` (stereo not given), the activity change, negative = inhibition result is “inactive”. The same measure, in the same setting: then `O=C(OC1CCOC1=O)c1cccc(S(=O)(=O)Nc2ccc(F)cc2)c1` (stereo not given), with “inactive”; and `O=C1OCCN1C(=O)[C@H]1[C@H](c2ccc(Cl)cc2)C(c2cccc(Cl)c2)=NN1c1ccc(Br)cc1`, with -6.33% [at 0.00818 µM] (inactive); and `CC1=C(C/C=C(\C)CCCC(C)CCCC(C)CCCC(C)C)C(=O)c2ccccc2C1=O` (stereo not given), with -5.67% [at 0.00818 µM] (inactive). The same measure, in the same setting: with `O=C(/C=C/c1ccc([N+](=O)[O-])cc1)NCCSCc1ccco1` the entry was “inactive”; with `COc1ccc(Cl)cc1NC(=O)CNc1ccccc1F`, “inactive”.

With `N#C/C=C\Oc1ccc(Cl)cc1N`, the Potency is 22.4 µM (active). Take `COc1ccc(C(=O)COC(=O)c2ccc3ccccc3n2)cc1`: the activity change, negative = inhibition entry was “inactive”. As to `COc1ccc(NS(=O)(=O)c2ccc(NC(=S)NC(=O)CC(C)C)cc2)cc1`, the Potency was 15.8 µM (active). Take `Cc1nc2ccccc2c(=O)n1CCCn1ccnc1`: the activity change, negative = inhibition result was “inactive”. As for `Cc1ccccc1NC(=S)Nc1cccc([N+](=O)[O-])c1`, the activity change, negative = inhibition result is “inactive”. Regarding `CC(=O)c1c(C)[nH]c(C(=O)OCC(=O)Nc2cc(S(=O)(=O)N3CCCCC3)ccc2C)c1C`, the activity change, negative = inhibition result was “inactive”. Same read-out and setting: then `CCOC(=O)C1=C(C)c2ccccc2OC1(C)C(=O)OCC` (stereo not given), with -0.153% [at 0.00818 µM] (inactive). Still for that read-out and setting: then `CC(=O)Nc1ccc(S(=O)(=O)NCC(=O)OCc2cc(=O)oc3ccc4ccccc4c23)cc1`, with “inactive”. On the same count and under the same terms, with `CC(=O)CC(c1ccccc1)C1C(=O)Oc2ccccc2C1=O` (stereo not given) the figure was -0.392% [at 0.00818 µM] (inactive). In the case of `COc1cc(NS(=O)(=O)c2ccc(N=Cc3c(C)[nH]n(-c4ccccc4)c3=O)cc2)nc(OC)n1`, the activity change, negative = inhibition entry is “inactive”.

On to `CC(C)(C)OC(=O)NCCCCC1=CC2=CC(=O)C(C)(OC(=O)c3cccs3)C(=O)C2=CO1` (stereo not given), for which the activity change, negative = inhibition entry was “inactive”. Turning to `CN(C)CCCNC(=S)NCc1ccc(Cl)cc1`, the activity change, negative = inhibition result was “inactive”. Still for that read-out and setting: then `CCc1nnc(NC(=O)CCN(c2ccc(C)cc2)S(=O)(=O)c2ccccc2)s1`, with “inactive”.

(Values after PubChem BioAssay AID1452 (National Center for Advancing Translational Sciences (NCATS), 2008).)
